This is one part of a sample in which hits are shown more often than they occur.
Measles inh: inhibitors of measles virus growth in infected cells | infected Vero cells, GFP fluorescence, 64 h; active compounds read low | z-score (concentration not given with the values) | 33,000 tested, 0.1% active; in the data active = z-score below about -3
Of the large screens only hits and unclear results are named; the others gave an inactive call.

CCCCCCCSc1nnc2nc(C)cc(C)n12	Measles inh -3.1
COc1ccc(NC(=O)CCS(=O)(=O)c2ccc(Br)cc2)cc1Cl	none
O=C(CCN1C(=O)COc2ccccc21)NCCc1ccc(Cl)cc1	none
Cc1cc(C(=O)Nc2sc3c(c2C(=O)OC(C)C)CCCC3)ccc1[N+](=O)[O-]	none
Cc1ccc(S(=O)(=O)N(CC(=O)NCc2ccco2)Cc2ccccc2)cc1	none
Cc1cccc(C)c1OCCCCCCN1CCOCC1	none
CCN(CCNC(=O)C1CCCN(S(=O)(=O)c2cccc3nsnc23)C1)c1ccccc1 (configuration not stated)	Measles inh -3.3
Cc1ccccc1OCCn1c(SCC(N)=O)nc2ccccc21	none
COC(=O)c1c(NC(=O)c2ccc(C)c([N+](=O)[O-])c2)sc2c1CCC2	none
COc1cc(C=Cc2nc3ccccc3c(=O)n2-c2ccc(C)cc2)cc(OC)c1OC	none
CCc1ccc(NC(=O)C2CCN(C(=O)c3ccccc3C)CC2)cc1	Measles inh -5
Cc1nn(-c2nc(-c3ccco3)cc(C(F)(F)F)n2)c(C)c1[N+](=O)[O-]	none
COC(=O)c1ccccc1N1C(=O)C2C3CCC(C3)C2C1=O (configuration not stated)	Measles inh -3.7
O=C(NCCC1=CCCCC1)c1ccc(N2CCc3ccccc32)c([N+](=O)[O-])c1	none
COc1ccc(CNC(=O)c2ccc3c(=O)n(-c4cc(OC)ccc4OC)c(=S)[nH]c3c2)cc1	none
CC(=O)N1c2c(cc(Br)cc2S(=O)(=O)N2CCN(c3cccc(C(F)(F)F)c3)CC2)CC1C (configuration not stated)	none
O=C1C2C3CCC(C3)C2C(=O)N1c1ccccc1F (configuration not stated)	none
CCC1CCc2c(sc(NC(=O)c3c(-c4ccccc4Cl)noc3C)c2C(=O)OC)C1 (configuration not stated)	none
CCOC(=O)c1sc2nc(CC(=O)OC)nc(Nc3cc(F)ccc3C)c2c1C	none
COCCn1c(=O)[nH]c2cc(C(=O)NC3CCN(Cc4ccccc4)CC3)ccc2c1=O	none
